Experimental data taken from PubChem BioAssay AID1159580 (chemical genetic matrix, 2015).
Where “and” joins values, the source holds several entries; their conditions need not be identical. Equal values may be shown once. About 2,000 (36%) of roughly 5,500 compounds were called active. Inconclusive results (about 18%) are left out. Cut-off read from the data, not from the text of the source: active = normalized growth mostly below about 0.91 (no sharp cut-off); inconclusive = no clear call, values can overlap the other calls; inactive = mostly above about 0.92. The list shows a part of the results.

Assay: chemical genetic growth profiling, strain panel (AID 1159580);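 note: tested at 20 µM; growth read once vehicle control cultures reached saturation at 30 °C; 1 = growth at the plate median or of vehicle wells; lower values mean less growth of the strain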
Settings: S. cerevisiae deletion strains, growth OD

Measured: normalized growth

COc1ccccc1OCC(O)CO (stereo not drawn)
inactive: locus YAL021C, strain ccr4, stronger effect = lower value 1.02 | locus YAL026C, strain drs2, stronger effect = lower value 1.02 | locus YAL030W, strain snc1, stronger effect = lower value 1.02 | locus YBL061C, strain skt5, stronger effect = lower value 1.02 | locus YBR009C, strain hhf1, stronger effect = lower value 1.02 | locus YBR021W, strain FUR4, stronger effect = lower value 1.02 | locus YBR023C, strain chs3, stronger effect = lower value 1.02 | locus YBR171W, strain sec66, stronger effect = lower value 1.04 | locus YBR229C, strain ROT2, stronger effect = lower value 1 | locus YBR231C, strain swc5, stronger effect = lower value 1.02 | locus YBR279W, strain paf1, stronger effect = lower value 1.03 | locus YCL011C, strain gbp2, stronger effect = lower value 1.02 | locus YCL016C, strain dcc1, stronger effect = lower value 1.02 | locus YCL029C, strain bik1, stronger effect = lower value 0.972 | locus YCL061C, strain MRC1, stronger effect = lower value 1.03 | locus YCL069W, strain vba3, stronger effect = lower value 1.01 | locus YCR088W, strain abp1, stronger effect = lower value 1.02 | locus YDL005C, strain med2, stronger effect = lower value 1.04 | locus YDL035C, strain GPR1, stronger effect = lower value 1.02 | locus YDL040C, strain nat1, stronger effect = lower value 1.02 | locus YDL074C, strain BRE1, stronger effect = lower value 1 | locus YDL101C, strain DUN1, stronger effect = lower value 1.01 | locus YDL134C, strain PPH21, stronger effect = lower value 0.997 | locus YDL185W, strain tfp1, stronger effect = lower value 1 | locus YDL192W, strain arf1, stronger effect = lower value 1 | locus YDR001C, strain nth1, stronger effect = lower value 1.02 | locus YDR069C, strain doa4, stronger effect = lower value 1.02 | locus YDR101C, strain arx1, stronger effect = lower value 0.972 | locus YDR137W, strain rgp1, stronger effect = lower value 1.03 | locus YDR159W, strain sac3, stronger effect = lower value 1.02 | locus YDR162C, strain NBP2, stronger effect = lower value 1.01 | locus YDR195W, strain ref2 1.02 | locus YDR297W, strain sur2, stronger effect = lower value 1.02 | locus YDR318W, strain mcm21, stronger effect = lower value 1.02 | locus YDR334W, strain swr1, stronger effect = lower value 1.03 | locus YDR335W, strain msn5, stronger effect = lower value 1.03 | locus YDR388W, stronger effect = lower value 0.99 | locus YDR392W, strain spt3, stronger effect = lower value 0.987 | locus YDR502C, strain sam2, stronger effect = lower value 1.02 | locus YEL003W, strain gim4, stronger effect = lower value 1.01 | locus YEL037C, strain rad23, stronger effect = lower value 1.02 | locus YEL061C, strain CIN8 (second series), stronger effect = lower value 1.02 | locus YEL061C, strain CIN8, stronger effect = lower value 1.03 | locus YER015W, strain faa2, stronger effect = lower value 1.02 | locus YER016W, strain bim1, stronger effect = lower value 1.04 | locus YER110C, stronger effect = lower value 0.988 | locus YER111C, strain swi4, stronger effect = lower value 1.02 | locus YER155C, strain BEM2 (second series), stronger effect = lower value 1.02 | locus YER155C, strain BEM2, stronger effect = lower value 1.01 | locus YER167W, strain BCK2, stronger effect = lower value 1 | locus YFR010W, strain ubp6, stronger effect = lower value 1.02 | locus YGL078C, strain dbp3, stronger effect = lower value 1.02 | locus YGL086W, strain mad1, stronger effect = lower value 1 | locus YGL167C, strain pmr1, stronger effect = lower value 1.02 | locus YGL173C, strain kem1, stronger effect = lower value 1.02 | locus YGL227W, strain vid30, stronger effect = lower value 1.03 | locus YGL240W, strain doc1, stronger effect = lower value 1.03 | locus YGL248W, strain PDE1, stronger effect = lower value 1.01 | locus YGL253W, strain hxk2, stronger effect = lower value 1.01 | locus YGR078C, strain PAC10, stronger effect = lower value 1.01 | locus YGR135W, strain pre9, stronger effect = lower value 1.04 | locus YGR252W, strain gcn5, stronger effect = lower value 1.22 | locus YHR013C, strain ard1, stronger effect = lower value 1.04 | locus YHR027C, strain rpn1, stronger effect = lower value 1.01 | locus YHR030C, strain SLT2, stronger effect = lower value 1 and 0.993 | locus YHR079C, strain IRE1 (second series), stronger effect = lower value 0.988 | locus YHR079C, strain IRE1, stronger effect = lower value 0.965 | locus YHR094C, strain hxt1, stronger effect = lower value 0.978 | locus YHR129C, strain ARP1, stronger effect = lower value 0.964 | locus YHR142W, strain chs7, stronger effect = lower value 1.03 | locus YHR200W, strain rpn10, stronger effect = lower value 1.01 | locus YIL066C, strain RNR3, stronger effect = lower value 1 | locus YIL073C, strain SPO22, stronger effect = lower value 1.05 | locus YIL125W, strain kgd1, stronger effect = lower value 1.01 | locus YIR030C, strain dcg1, stronger effect = lower value 0.99 | locus YJL092W, strain hpr5, stronger effect = lower value 1.03 | locus YJL095W, strain BCK1 (second series), stronger effect = lower value 1.02 | locus YJL095W, strain BCK1, stronger effect = lower value 1.03 and 0.964 | locus YJL115W, strain asf1, stronger effect = lower value 1.02 | locus YJL129C, strain trk1, stronger effect = lower value 1.04 | locus YJL134W, strain LCB3, stronger effect = lower value 1 | locus YJL154C, strain vps35, stronger effect = lower value 1.01 | locus YJL164C, strain tpk1, stronger effect = lower value 1.02 | locus YJL166W, strain qcr8, stronger effect = lower value 1.03 | locus YJL168C, strain set2, stronger effect = lower value 0.986 | locus YJL187C, strain SWE1 (second series), stronger effect = lower value 1.01 | locus YJL187C, strain SWE1, stronger effect = lower value 1.05 | locus YJR043C, strain POL32, stronger effect = lower value 1.01 | locus YJR066W, strain TOR1, stronger effect = lower value 0.924 | locus YKL009W, strain mrt4, stronger effect = lower value 1.01 | locus YKL068W, stronger effect = lower value 1.01 | locus YKL085W, strain MDH1 (second series), stronger effect = lower value 0.999 | locus YKL085W, strain MDH1, stronger effect = lower value 0.999 | locus YKL160W, strain elf1, stronger effect = lower value 1.02 | locus YKR001C, strain vps1, stronger effect = lower value 0.998 | locus YKR026C, strain gcn3, stronger effect = lower value 1.02 | locus YKR091W, strain srl3, stronger effect = lower value 1.02 | locus YLL001W, strain dnm1, stronger effect = lower value 1.02 | locus YLL026W, stronger effect = lower value 1.02 | locus YLL041C, strain sdh2, stronger effect = lower value 1.01 | locus YLR027C, strain aat2, stronger effect = lower value 1.01 | locus YLR039C, strain RIC1, stronger effect = lower value 1.02 | locus YLR058C, strain SHM2, stronger effect = lower value 1.01 | locus YLR102C, strain apc9, stronger effect = lower value 0.982 | locus YLR113W, strain HOG1, stronger effect = lower value 0.999 | locus YLR221C, strain rsa3, stronger effect = lower value 1.01 | locus YLR258W, strain gsy2, stronger effect = lower value 1.01 | locus YLR262C, strain YPT6 (second series), stronger effect = lower value 1.02 | locus YLR262C, strain YPT6, stronger effect = lower value 1.04 | locus YLR268W, strain sec22, stronger effect = lower value 1.01 | locus YLR320W, strain mms22, stronger effect = lower value 1.03 | locus YLR330W, strain CHS5, stronger effect = lower value 1.02 | locus YLR342W, strain FKS1 (second series), stronger effect = lower value 1.01 | locus YLR342W, strain FKS1, stronger effect = lower value 1.02 | locus YLR357W, strain rsc2, stronger effect = lower value 1.03 | locus YLR370C, strain arc18, stronger effect = lower value 1.02 | locus YLR371W, strain rom2, stronger effect = lower value 0.965 | locus YLR384C, strain iki3, stronger effect = lower value 1.02 | locus YLR418C, strain cdc73, stronger effect = lower value 1.06 | locus YML016C, strain PPZ1, stronger effect = lower value 1 | locus YML032C, strain rad52, stronger effect = lower value 1.01 | locus YML120C, strain ndi1, stronger effect = lower value 1.02 | locus YML124C, strain tub3, stronger effect = lower value 0.996 | locus YMR058W, strain fet3, stronger effect = lower value 1.02 | locus YMR078C, strain ctf18, stronger effect = lower value 0.99 | locus YMR125W, strain sto1, stronger effect = lower value 1.06 | locus YMR129W, stronger effect = lower value 1.02 | locus YMR205C, strain PFK2, stronger effect = lower value 1.02 | locus YMR223W, strain ubp8, stronger effect = lower value 1.03 | locus YMR231W, strain pep5, stronger effect = lower value 1.02 | locus YMR307W, strain GAS1, stronger effect = lower value 1.05 | locus YNL067W, strain RPL9B, stronger effect = lower value 1.02 | locus YNL071W, strain lat1, stronger effect = lower value 1.02 | locus YNL153C, strain GIM3, stronger effect = lower value 1.01 | locus YNL183C, strain NPR1, stronger effect = lower value 0.956 | locus YNL209W, strain ssb2, stronger effect = lower value 1.02 | locus YNL233W, strain BNI4, stronger effect = lower value 1.01 | locus YNL248C, strain rpa49, stronger effect = lower value 1.04 | locus YNL250W, strain rad50, stronger effect = lower value 1.02 | locus YNL271C, strain bni1, stronger effect = lower value 1.01 | locus YNL298W, strain CLA4, stronger effect = lower value 1.01 | locus YNL307C, strain MCK1, stronger effect = lower value 0.99 | locus YNL322C, strain KRE1 (second series), stronger effect = lower value 1.04 | locus YNL322C, strain KRE1, stronger effect = lower value 1.01 | locus YNR049C, strain mso1, stronger effect = lower value 1.02 | locus YNR052C, strain pop2, stronger effect = lower value 0.998 | locus YOL012C, strain htz1 0.827 | locus YOL147C, strain pex11, stronger effect = lower value 0.995 | locus YOR001W, strain rrp6, stronger effect = lower value 0.995 | locus YOR061W, strain CKA2, stronger effect = lower value 1.01 | locus YOR069W, strain VPS5, stronger effect = lower value 1.01 | locus YOR070C, strain gyp1, stronger effect = lower value 1.02 | locus YOR080W, strain dia2, stronger effect = lower value 1.04 | locus YOR083W, strain WHI5, stronger effect = lower value 1.02 | locus YOR106W, strain vam3, stronger effect = lower value 1.02 | locus YOR136W, strain idh2, stronger effect = lower value 0.994 | locus YOR144C, strain elg1, stronger effect = lower value 0.993 | locus YOR184W, strain ser1, stronger effect = lower value 1 | locus YOR231W, strain MKK1, stronger effect = lower value 0.991 | locus YOR265W, strain rbl2, stronger effect = lower value 1.02 | locus YOR270C, strain vph1, stronger effect = lower value 1.05 | locus YOR290C, strain snf2, stronger effect = lower value 0.99 | locus YOR316C, strain cot1, stronger effect = lower value 0.986 | locus YPL051W, strain arl3, stronger effect = lower value 1.01 | locus YPL078C, strain atp4, stronger effect = lower value 1.02 | locus YPL106C, strain sse1, stronger effect = lower value 1.01 | locus YPL240C, strain hsp82, stronger effect = lower value 1.02 | locus YPL256C, strain CLN2, stronger effect = lower value 0.977 | locus YPR119W, strain clb2, stronger effect = lower value 0.992 | locus YPR141C, strain kar3, stronger effect = lower value 0.996 | locus YPR163C, strain tif3, stronger effect = lower value 1.01 | locus YPR167C, strain met16, stronger effect = lower value 0.999 | strain wtn01, stronger effect = lower value 1.05
